Our source for the outcome and AC50 values is PubChem BioAssay (EPA / NIEHS).

Structures are written as SMILES. Activity calls are given as the source filed them. How the source made its calls: active means hit-call score of the fitted dose curve at least 0.9, where 1 is the maximum; inactive means score below 0.9.

The assay is described as follows: ATG_M_19_CIS: Attagene CIS-FACTORIAL HepG2 Assay for M19 Transcription Factor (Internal Marker) (AID 2282939). As to conditions: HepG2 Attagene CIS-FACTORIAL M19 internal marker reporter; actives raise or lower the signal. The procedure: ATG_CIS is a cell-based, multiplexed-readout assay that uses HepG2, a human liver cell line, with measurements taken at 24 hours after chemical dosing in a 24-well plate.ATG_M_19_CIS is one of 52 assay component(s) measured or calculated from the ATG_CIS assay. It is designed to make measurements of mRNA induction, a form of inducible reporter, as detected with fluorescence intensity signals by Reverse transcription polymerase chain reaction (RT-PCR) and Capillary electrophoresis technology.Data from the assay component ATG_M_19_CIS was analyzed into 1 assay endpoint. This assay endpoint, ATG_M_19_CIS, was analyzed with bidirectional fitting relative to DMSO as the negative control and baseline of activity. Using a type of inducible reporter, measures of mRNA for gain or loss-of-signal activity can be used to understand the background control at the transcription factor-level as they relate to the gene . Furthermore, this assay endpoint can be referred to as a secondary readout, because this assay has produced multiple assay endpoints where this one serves a background control function. To generalize the intended target to other relatable targets, this assay endpoint is annotated to the background measurement intended target family, where the subfamily is internal marker.
Human liver HepG2 cells are transiently transfected with multiple reporter transcription units (MRTUs) in 6-well plates using FuGene 6 reagent (Roche; 3 ml FuGene/1 mg DNA). The MRTU constructs are regulated by a cis-regulating element (promoter). […] A major difference between the CIS and TRANS system is that in CIS activities of endogenous TFs are measured, whereas the TRANS assay evaluates changes in activities of exogenous, chimeric NR-Gal4 proteins. […] At the end of 24 hour incubation, total RNA was isolated using TriZol reagent (Invitrogen). The isolated RNA is then reverse-transcribed using oligo(dT) primer and Mo-MLV reverse transcriptase (Invitrogen) with DNAse I (Ambion) treatment for 30 min. The one-tenth of the produced cDNA was amplified by PCR using Taq DNA polymerase (Invitrogen) and two reporter sequence-specific primers. The PCR products were fluorescently labeled by primer extension with 6-arboxyfluorescein (6-FAM) 5'-labeled reporter sequence-specific primer (2 min at 95 C, 20 s at 68 C and 10 min at 72 C) and these products were digested with 5U of HpaI (New England Biolabs) for 2h at 37 C. The fragments were purified using Qiaquick PCR columns (Qiagen), analyzed on an ABI 3130xL genetic analyzer (Applied Biosystems) with peak positions identified by using a set of X-rhodamine (ROX)-labeled MapMarker1000 molecular weight standards (BioVentures). The raw capillary electrophoresis data was processed using Attagraph software (Attagene).
Turning to `CC(C)CC(C)(O)C#CC(C)(O)CC(C)C` (stereo not given), the result was inactive.
On the same count and under the same terms, then `CC(=O)OCCC(C)C`, with “inactive”.
Still for that read-out and setting: then `CC(C)CCO`, with “inactive”; and `CC[C@H]1CC[C@H](NCc2cc3c(cc2OC)[C@H]2C[C@H]2C(=O)N3C)[C@H](c2ccccc2)N1`, with “inactive”; and `CC(O)CN(CCN(CC(C)O)CC(C)O)CC(C)O` (stereo not given), with “inactive”.
The same measure, in the same setting: then `CN(C)c1ccc(N=NS(=O)(=O)O)cc1`, with “inactive”; and `COCCOCCOCCOC`, with “inactive”; and `CN(C)c1ccc(Cc2ccc(N(C)C)cc2)cc1`, with “inactive”.
Turning to `CC(C)=CCC/C(C)=C\CO`, the call was inactive.
Consider `Cc1c(-c2cccnc2)c2ccccc2n1CCCCC(=O)O`, for which the compound was called inactive.
The same measure, in the same setting: the same measure for `COc1cccc(-c2ccc(/C=C\CN3CCCCCC3)cc2Cl)c1`: “inactive”; for `CCOCCO`: “inactive”.
The same measure, in the same setting: then `COc1ccc2sc(C(=O)Nc3nnn[nH]3)c(OC(C)C)c2c1`, with “inactive”; and `CNCc1ccc(NC(=O)c2c[nH]c3c2C(=O)CCC3)cc1`, with “inactive”.
With `CCCCCCc1ccc(O)cc1O`, the compound was classed as inactive.
Same read-out and setting: then `CCOC(=O)COc1ccc2c(c1)CC(NCC(O)c1cccc(Cl)c1)CC2` (stereo not given), with “inactive”.
Still for that read-out and setting: then `CC(C)(O)c1coc(S(=O)(=O)NC(=O)Nc2c3c(cc4c2CCC4)CCC3)c1`, with “inactive”; and `Cn1cnc([N+](=O)[O-])c1Sc1ncnc2nc[nH]c12`, with “inactive”.
Consider `CCCCCCCCO`, for which the result was inactive.
Still for that read-out and setting: then `Nc1ccc(Nc2ccccc2)cc1`, with “inactive”; and `NC(=O)NO`, with “inactive”.
Same read-out and setting: the same measure for `CCN(C(=O)c1cc(C)cc(OC[C@H](C)Nc2ccncc2)c1)C(C)C`: “inactive”; for `CCC(C)(C)C(=O)O[C@H]1C[C@@H](C)C=C2C=C[C@H](C)[C@H](CC[C@@H]3C[C@@H](O)CC(=O)O3)[C@H]21`: “inactive”; for `Cn1c(=O)c2c(ncn2C)n(C)c1=O`: “inactive”.
On to `CCOC(=O)c1ccc(C2CCC(NC[C@H](O)COc3ccc(O)c(NS(C)(=O)=O)c3)CC2)cc1` (stereo not given in full), for which the compound was called inactive.
The same measure, in the same setting: then `CC(C)=CCC/C(C)=C/CO`, with “inactive”.
Turning to `O=C(CCCCCCCCc1cccnc1)N1CCC(C=C(c2ccccc2)c2ccccc2)CC1`, the AC50 was 59.4 µM (active).
For the compound `Cn1c(=O)cc(Oc2ccc(F)cc2F)c2cnc(NCC(C)(C)O)nc21`, the outcome was inactive.
Still for that read-out and setting: the same measure for `COC(=O)CC(=O)OC`: “inactive”; for `CCNc1ccccc1`: “inactive”.
The same measure, in the same setting: the same measure for `CCCCCCCCCCCCCCCO`: “inactive”; for `O=C(O)CCN(C1(C(=O)NO)CCCC1)S(=O)(=O)c1ccc(Oc2ccc(F)cc2)cc1`: “inactive”; for `Cc1ccc(C)c(O)c1`: “inactive”.
On the same count and under the same terms, the same measure for `O=C1CCC(N2C(=O)c3ccccc3C2=O)C(=O)N1` (stereo not given): “inactive”; for `C1N2CN3CN1CN(C2)C3`: “inactive”; for `CC1(C)C(=O)N(Br)C(=O)N1Br`: “inactive”.
For `CCCCC(CC)COC(=O)c1ccc(C(=O)OCC(CC)CCCC)cc1` (stereo not given), the compound was called inactive.
The same measure, in the same setting: the same measure for `CC/C(=C\C(=N/O)C(N)=O)C(C)[N+](=O)[O-]` (stereo not given): “inactive”; for `CCCC(=O)OCC`: “inactive”; for `CC[C@H](C)C(=O)O[C@H]1C[C@@H](C)C=C2C=C[C@H](C)[C@H](CC[C@@H]3C[C@@H](O)CC(=O)O3)[C@H]21`: “inactive”.
